Bioassay records from PubChem BioAssay.
Shown are actives, neighbours in structure and some others; about 7% of the full set was active somewhere.
Integrin act MD = activates integrin-mediated alleviation for muscular dystrophy; Potency, µM (doses to about 38.3 µM), for the others: at the top dose activation, most hits filed as activators; AID 624291; hit rate 0.064% among 350,000; alpha7betagal myoblasts, beta-gal FDG fluorescence, 48 h;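 further: potency means the concentration at half of the fitted maximal effect; 100% = response of the positive control SU9516; nearly all actives have a fitted effect of over 60% in size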
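Alpha7betagal+/- myoblasts (passage 13) were plated 16-24 hr, then exposed to compounds (1:260 dilution of DMSO stock) for 48 hours at 37C. After MPER lysis, β-galactosidase reporter activity was read as FDG fluorescence (ex 480/em 540) after 30 minutes.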
ATXN viability = viability counter-screen for ATXN expression inhibitors. hit rate 0.49% among 400,000. Potency, µM (doses to about 56.7 µM), usual class: cytotoxic. AID 651635. S2 cells (HEK-293 line with an ATXN2-luciferase reporter) viability, CellTiter-Fluor protease fluorescence, 24 h; further: potency means the concentration at half of the fitted maximal effect; nearly all actives have a fitted effect of over 40% in size
DRD3 agonist = activates the human D3 dopamine receptor; P35462; D3R DiscoveRx beta-arrestin cells, luminescence, 90 min; AID 652048; max activation, %; hit rate 0.58% among 410,000; in the data active means max activation above about 30%; further: 0% is about no effect
Target sequence (P35462 whole entry, looked up): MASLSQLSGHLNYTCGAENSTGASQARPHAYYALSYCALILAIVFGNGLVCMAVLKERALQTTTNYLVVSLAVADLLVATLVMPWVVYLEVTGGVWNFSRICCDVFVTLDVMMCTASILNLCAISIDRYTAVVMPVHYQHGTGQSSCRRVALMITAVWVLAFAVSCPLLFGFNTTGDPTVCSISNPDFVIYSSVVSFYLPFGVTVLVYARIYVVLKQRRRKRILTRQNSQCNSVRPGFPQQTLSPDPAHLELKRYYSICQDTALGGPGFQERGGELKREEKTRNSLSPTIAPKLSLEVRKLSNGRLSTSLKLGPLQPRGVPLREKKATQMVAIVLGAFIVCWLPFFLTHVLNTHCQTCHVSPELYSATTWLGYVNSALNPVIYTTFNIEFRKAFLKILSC
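Agonist mode: compounds and dopamine controls were applied to plated cells for 90 min at 37 degrees C after an overnight attachment at 1500 cells/well. Luminescent read-out followed 30 - 60 minutes at room temperature with DiscoveRx detection reagent.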
IL-1B inflam inh = inflammasome signaling inhibition, IL-1 beta readout | THP-1 LPS/ATP IL-1B secretion, AlphaLISA, 16 h; active compounds read low | activity change, % at 57.5 µM | hit rate 4.7% among 360,000; in the data active means activity change below about -50%; inconclusive means mostly about -30% to -49%; further: on the % scale 0 is the no-effect control and ±100 the full control effect
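Secreted IL-1B measured by AlphaLISA bead assay after 16 h compound exposure of THP-1 cells; compounds (final up to 57.5 uM) added 1 h before LPS (250 ng/mL) and ATP (1.25 mM) stimulation; lower signal means less secretion.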
DRD3 antagonist = blocks the human D3 dopamine receptor; P35462; D3R cells, DiscoveRx beta-arrestin luminescence, antagonist mode; active compounds read low; max response, negative = inhibition, %; hit rate 2.5% among 360,000; in the data active means max response below about -50%; inconclusive means no clear call, values can overlap the other calls; further: on the % scale 0 is the no-effect control and ±100 the full control effect
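Cells plated overnight at 1500 cells/well, then exposed to library compounds with dopamine controls for 90 minutes at 37 degrees C. DiscoveRx reagent added for 30–60 minutes at room temperature; luminescence read, quantitative HTS format.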
ATXN2 expr inh = ATXN2 expression inhibition. HEK-293 ATXN2-luciferase reporter, luminescence, 24 h. Potency, µM (series often up to 57 µM), for inactives: at the highest dose activity change, negative = inhibition, hits mostly inhibitors. hit rate 0.72% among 360,000. AID 1745845; further: potency means the concentration at half of the fitted maximal effect; on the % scale 0 is the no-effect control and ±100 the full control effect; nearly all actives have a fitted effect of over 55% in size
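ATXN2-luciferase reporter cells (luciferase flanked by upstream and downstream ATXN2 gene portions) were treated 24 h at 37 °C with compounds at up to 57 uM. SteadyGlo luminescence gave expression; GF-AFC fluorescence gave viability.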
Active calls of the source: *; [ ] = another dose, or the depositor's remark. Unless noted, the call rests on the fitted dose curve; in most records, active means well fitted curve in the direction sought with a large enough effect; inconclusive means small, poorly fitted or top-dose-only effect, or another doubt; inactive means no such curve, though single readings can be large; an effect the other way counts as inactive or inconclusive.

What do the screens show for `CN1/C(=C\C=C2/SC(=S)NC2=O)C(C)(C)c2ccccc21`?
Integrin act MD: -39%; ATXN viability: 28µM*; DRD3 agonist: -8; IL-1B inflam inh: 27; DRD3 antagonist: -53*

How did Cc1ccc(S(=O)(=O)N2CC3(O)CN(C(=O)OC(C)C)N(C(=O)OC(C)C)CC3(OC(=O)NCC3CCCCC3)C2)cc1 (stereo not given) do in these assays?
Integrin act MD: -57%; ATXN viability: 14µM*; DRD3 agonist: 0; IL-1B inflam inh: inconclusive; DRD3 antagonist: 23; ATXN2 expr inh: inconclusive

How did COC(=O)C(Cc1ccc(O)cc1)NC(=O)C1CCN(S(=O)(=O)c2ccc(C)cc2)CC1 (stereo not given) do in these assays?
Integrin act MD: 34%; ATXN viability: inactive; DRD3 agonist: 1; IL-1B inflam inh: -99*; DRD3 antagonist: -4; ATXN2 expr inh: -12%

What do the screens show for `COc1ccc(Cn2nnc3c(=O)[nH]c(C4CCCN(C(=O)c5ccccc5Cl)C4)nc32)cc1OC` (stereo not given)?
ATXN viability: inconclusive; DRD3 agonist: 11; ATXN2 expr inh: 8%

How did O=C(OCC(=O)N1CCCCC1)c1cc(S(=O)(=O)N2CCOCC2)c(Cl)cc1Cl do in these assays?
Integrin act MD: -31%; ATXN viability: inactive; DRD3 agonist: 3; IL-1B inflam inh: -59*; DRD3 antagonist: 12; ATXN2 expr inh: -19%

What do the screens show for `CCOC(=O)c1ccc(-c2ccc(/C=C(\C#N)C(=O)NCc3cccs3)o2)cc1`?
Integrin act MD: inconclusive; ATXN viability: inactive; DRD3 agonist: -4; IL-1B inflam inh: 10; DRD3 antagonist: -16; ATXN2 expr inh: 3%

How did COc1cc(/C=N/N=C(N)N)ccc1OCc1ccc(Cl)cc1 do in these assays?
Integrin act MD: -63%; ATXN viability: inactive; DRD3 agonist: 0; IL-1B inflam inh: -94*; DRD3 antagonist: 5; ATXN2 expr inh: inconclusive

Results for COc1ccc(-c2cc3nc(C4CCN(C(=O)OC(C)(C)C)CC4)c(C(=O)Nc4cc(C)cc(C)c4)cn3n2)cc1 ?
ATXN viability: inactive; DRD3 agonist: 2; ATXN2 expr inh: 13%

Results for O=[N+]([O-])c1ccc2nc(-[n+]3c(-c4ccccc4)cc(-c4ccccc4)cc3-c3ccccc3)[nH]c2c1 ?
Integrin act MD: -53%; ATXN viability: inconclusive; DRD3 agonist: 1; IL-1B inflam inh: inconclusive; DRD3 antagonist: 28; ATXN2 expr inh: inconclusive

How did Cc1cc(Nc2cc(NC(=O)c3c(Cl)cccc3Cl)ccn2)nc(N)n1 do in these assays?
ATXN2 expr inh: 7.7µM*

What do the screens show for `COc1ccc(S(=O)(=O)Nc2cccc(-c3ccc(N4CCCCCC4)nn3)c2)cc1OC`?
Integrin act MD: -9%; ATXN viability: inconclusive; DRD3 agonist: -5; IL-1B inflam inh: -8; DRD3 antagonist: -11; ATXN2 expr inh: 6%

Results for Nc1nc(N2CCN(C(=O)c3ccco3)CC2)nc2ccc(Br)cc12 ?
Integrin act MD: -51%; ATXN viability: inconclusive; DRD3 agonist: 3; IL-1B inflam inh: -51*; DRD3 antagonist: 49

Results for CN(C)/C=C/C(=O)c1ccc2noc(-c3ccc(F)cc3)c2c1 ?
Integrin act MD: 7%; ATXN viability: inactive; DRD3 agonist: 10; IL-1B inflam inh: inconclusive; DRD3 antagonist: -17; ATXN2 expr inh: -14%

Results for CSc1ccc(CN(C)C(=O)C2CCN(C(=O)Nc3ccccc3)CC2)cc1 ?
Integrin act MD: -2%; ATXN viability: inactive; DRD3 agonist: 3; IL-1B inflam inh: -7; DRD3 antagonist: -15; ATXN2 expr inh: -23%

Results for Cc1ccc(NC(=O)Cn2nc(C)c(S(=O)(=O)N(C)C)c2C)cc1C ?
Integrin act MD: -17%; ATXN viability: inactive; DRD3 agonist: 0; IL-1B inflam inh: 10; DRD3 antagonist: -8

What do the screens show for `CCN(CC)C(=O)C1CCCN(c2ccc([N+](=O)[O-])cc2/C=N/NC(=O)c2cccc(O)c2)C1` (stereo not given)?
Integrin act MD: 4%; ATXN viability: inconclusive; DRD3 agonist: -6; IL-1B inflam inh: -61*; DRD3 antagonist: -1; ATXN2 expr inh: -7%

Results for CN1CCN(c2ccc(-c3ccc4ccccc4n3)cc2)CC1 ?
Integrin act MD: 27%; DRD3 agonist: -5; IL-1B inflam inh: -65*; DRD3 antagonist: 3; ATXN2 expr inh: 0.38µM*

What do the screens show for `COc1ccc2oc(C(=O)Nc3nc4ccc(S(C)(=O)=O)cc4s3)c(C)c2c1`?
Integrin act MD: -1%; ATXN viability: inactive; DRD3 agonist: 2; IL-1B inflam inh: -52*; DRD3 antagonist: 18; ATXN2 expr inh: -19%

Results for O=C(CN1CCN(c2ccccc2F)CC1)N1CCc2ccccc21 ?
Integrin act MD: -10%; ATXN viability: inactive; DRD3 agonist: -12; IL-1B inflam inh: 13; DRD3 antagonist: -54*; ATXN2 expr inh: 10%

What do the screens show for `O=C(CCC(=O)N1CCOc2ccc(Cl)cc21)NCCCN1CCN(Cc2ccccc2)CC1`?
Integrin act MD: -34%; ATXN viability: inconclusive; DRD3 agonist: -13; IL-1B inflam inh: -12; DRD3 antagonist: -60*; ATXN2 expr inh: -19%

Results for CCc1cc2cc(C(=O)N3CCN(Cc4ccccc4)CC3)sc2s1 ?
Integrin act MD: 16%; ATXN viability: inactive; DRD3 agonist: -23; IL-1B inflam inh: -85*; DRD3 antagonist: inconclusive; ATXN2 expr inh: 24%

How did COc1cc(/C=N/NC(=O)c2ccc(-n3cccc3)cc2)ccc1O do in these assays?
Integrin act MD: 14%; ATXN viability: inactive; DRD3 agonist: 3; IL-1B inflam inh: -69*; DRD3 antagonist: 1; ATXN2 expr inh: 4%

How did Cc1ccc(Cl)c(NC(=O)CCl)c1Cl do in these assays?
Integrin act MD: -37%; ATXN viability: inactive; DRD3 agonist: -4; IL-1B inflam inh: -91*; DRD3 antagonist: 14; ATXN2 expr inh: 14%

How did CCOC(=O)c1ccc(N2C(=O)C3CC=CCC3C2=O)cc1 (stereo not given) do in these assays?
Integrin act MD: -16%; ATXN viability: inactive; DRD3 agonist: 4; IL-1B inflam inh: 9; DRD3 antagonist: 6; ATXN2 expr inh: 25%

Results for COc1ccc(-c2cc(C(=O)OCC(=O)N3CCOCC3)c3ccccc3n2)cc1 ?
Integrin act MD: 3%; ATXN viability: inactive; DRD3 agonist: -2; IL-1B inflam inh: -54*; DRD3 antagonist: 1; ATXN2 expr inh: -29%

What do the screens show for `CNCCCOc1cccc(Oc2ccccc2)c1`?
Integrin act MD: -35%; ATXN viability: inactive; DRD3 agonist: -16; IL-1B inflam inh: -18; DRD3 antagonist: inconclusive; ATXN2 expr inh: -8%

How did CC(=O)Nc1c(C(=O)NCc2ccccc2)nnn1Cc1ccccc1 do in these assays?
Integrin act MD: 14%; ATXN viability: inactive; DRD3 agonist: 2; IL-1B inflam inh: -7; DRD3 antagonist: -56*; ATXN2 expr inh: 7%

How did CN1CCN(NC(=O)CN2C(=O)/C(=C/c3c(Cl)cccc3Cl)SC2=S)CC1 do in these assays?
Integrin act MD: -20%; ATXN viability: inactive; DRD3 agonist: 2; IL-1B inflam inh: 2; DRD3 antagonist: 7; ATXN2 expr inh: -1%
